Source: PubChem BioAssay AID1159580 (chemical genetic matrix, 2015)
The campaign covered roughly 5,500 compounds. About 2,000 (36%) were called active. Not shown: some 18% with an inconclusive outcome. Cut-off read from the data, not from the text of the source: active = normalized growth mostly below about 0.91 (no sharp cut-off); inconclusive = no clear call, values can overlap the other calls; inactive = mostly above about 0.92. The list shows a part of the results.

Assay: chemical genetic growth profiling, strain panel (AID 1159580);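 note: tested at 20 µM; growth read once vehicle control cultures reached saturation at 30 °C; 1 = growth at the plate median or of vehicle wells; lower values mean less growth of the strain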
Conditions: growth OD

Measured: normalized growth

NC(=O)N/N=C\c1ccc([N+](=O)[O-])o1
inactive: S. cerevisiae deletion strains, locus YJR066W, strain TOR1, active compounds read low 0.911 | S. cerevisiae deletion strains, locus YKL009W, strain mrt4, active compounds read low 0.979 | S. cerevisiae deletion strains, locus YKL068W, active compounds read low 0.994 | S. cerevisiae deletion strains, locus YKL085W, strain MDH1 (second series), active compounds read low 0.987 | S. cerevisiae deletion strains, locus YKL085W, strain MDH1, active compounds read low 0.987 | S. cerevisiae deletion strains, locus YKL160W, strain elf1, active compounds read low 0.983 | S. cerevisiae deletion strains, locus YKL190W, strain CNB1, active compounds read low 1.02 | S. cerevisiae deletion strains, locus YKR001C, strain vps1, active compounds read low 0.95 | S. cerevisiae deletion strains, locus YKR026C, strain gcn3, active compounds read low 1 | S. cerevisiae deletion strains, locus YKR091W, strain srl3, active compounds read low 0.991 | S. cerevisiae deletion strains, locus YLL001W, strain dnm1, active compounds read low 0.995 | S. cerevisiae deletion strains, locus YLL026W, active compounds read low 0.999 | S. cerevisiae deletion strains, locus YLL041C, strain sdh2, active compounds read low 0.995 | S. cerevisiae deletion strains, locus YLR027C, strain aat2, active compounds read low 1 | S. cerevisiae deletion strains, locus YLR039C, strain RIC1, active compounds read low 1.03 | S. cerevisiae deletion strains, locus YLR058C, strain SHM2, active compounds read low 0.994 | S. cerevisiae deletion strains, locus YLR102C, strain apc9, active compounds read low 0.984 | S. cerevisiae deletion strains, locus YLR113W, strain HOG1, active compounds read low 1 | S. cerevisiae deletion strains, locus YLR221C, strain rsa3, active compounds read low 0.975 | S. cerevisiae deletion strains, locus YLR258W, strain gsy2, active compounds read low 0.998 | S. cerevisiae deletion strains, locus YLR262C, strain YPT6 (second series), active compounds read low 1.01 | S. cerevisiae deletion strains, locus YLR262C, strain YPT6, active compounds read low 1.03 | S. cerevisiae deletion strains, locus YLR268W, strain sec22, active compounds read low 0.969 | S. cerevisiae deletion strains, locus YLR320W, strain mms22, active compounds read low 0.98 | S. cerevisiae deletion strains, locus YLR330W, strain CHS5, active compounds read low 0.998 | S. cerevisiae deletion strains, locus YLR342W, strain FKS1 (second series), active compounds read low 1.03 | S. cerevisiae deletion strains, locus YLR342W, strain FKS1, active compounds read low 1 | S. cerevisiae deletion strains, locus YLR357W, strain rsc2, active compounds read low 0.97 | S. cerevisiae deletion strains, locus YLR370C, strain arc18, active compounds read low 0.997 | S. cerevisiae deletion strains, locus YLR371W, strain rom2, active compounds read low 0.986 | S. cerevisiae deletion strains, locus YLR384C, strain iki3, active compounds read low 1.01 | S. cerevisiae deletion strains, locus YLR418C, strain cdc73, active compounds read low 0.904 | S. cerevisiae deletion strains, locus YML016C, strain PPZ1, active compounds read low 1 | S. cerevisiae deletion strains, locus YML032C, strain rad52, active compounds read low 0.938 | S. cerevisiae deletion strains, locus YML120C, strain ndi1, active compounds read low 1.02 | S. cerevisiae deletion strains, locus YML124C, strain tub3, active compounds read low 0.993 | S. cerevisiae deletion strains, locus YMR058W, strain fet3, active compounds read low 0.961 | S. cerevisiae deletion strains, locus YMR078C, strain ctf18, active compounds read low 0.994 | S. cerevisiae deletion strains, locus YMR125W, strain sto1, active compounds read low 0.993 | S. cerevisiae deletion strains, locus YMR129W, active compounds read low 1 | S. cerevisiae deletion strains, locus YMR205C, strain PFK2, active compounds read low 1.02 | S. cerevisiae deletion strains, locus YMR223W, strain ubp8, active compounds read low 0.97 | S. cerevisiae deletion strains, locus YMR231W, strain pep5, active compounds read low 0.993 | S. cerevisiae deletion strains, locus YMR307W, strain GAS1, active compounds read low 1.01 | S. cerevisiae deletion strains, locus YNL067W, strain RPL9B, active compounds read low 1.01 | S. cerevisiae deletion strains, locus YNL071W, strain lat1, active compounds read low 0.99 | S. cerevisiae deletion strains, locus YNL128W, strain TEP1, active compounds read low 1.03 | S. cerevisiae deletion strains, locus YNL153C, strain GIM3, active compounds read low 1.01 | S. cerevisiae deletion strains, locus YNL183C, strain NPR1, active compounds read low 0.919 | S. cerevisiae deletion strains, locus YNL209W, strain ssb2, active compounds read low 0.994 | S. cerevisiae deletion strains, locus YNL233W, strain BNI4, active compounds read low 0.998 | S. cerevisiae deletion strains, locus YNL248C, strain rpa49, active compounds read low 0.967 | S. cerevisiae deletion strains, locus YNL250W, strain rad50, active compounds read low 0.97 | S. cerevisiae deletion strains, locus YNL271C, strain bni1, active compounds read low 0.999 | S. cerevisiae deletion strains, locus YNL298W, strain CLA4, active compounds read low 0.986 | S. cerevisiae deletion strains, locus YNL307C, strain MCK1, active compounds read low 0.995 | S. cerevisiae deletion strains, locus YNL322C, strain KRE1 (second series), active compounds read low 0.997 | S. cerevisiae deletion strains, locus YNR049C, strain mso1, active compounds read low 0.995 | S. cerevisiae deletion strains, locus YNR052C, strain pop2, active compounds read low 0.989 | S. cerevisiae deletion strains, locus YOL006C, strain TOP1, active compounds read low 1.06 | S. cerevisiae deletion strains, locus YOL012C, strain htz1 0.96 | S. cerevisiae deletion strains, locus YOL147C, strain pex11, active compounds read low 0.988 | S. cerevisiae deletion strains, locus YOR001W, strain rrp6, active compounds read low 1.01 | S. cerevisiae deletion strains, locus YOR061W, strain CKA2, active compounds read low 0.994 | S. cerevisiae deletion strains, locus YOR069W, strain VPS5, active compounds read low 1 | S. cerevisiae deletion strains, locus YOR070C, strain gyp1, active compounds read low 0.998 | S. cerevisiae deletion strains, locus YOR080W, strain dia2, active compounds read low 1.01 | S. cerevisiae deletion strains, locus YOR083W, strain WHI5, active compounds read low 0.963 | S. cerevisiae deletion strains, locus YOR106W, strain vam3, active compounds read low 0.983 | S. cerevisiae deletion strains, locus YOR136W, strain idh2, active compounds read low 0.984 | S. cerevisiae deletion strains, locus YOR144C, strain elg1, active compounds read low 0.989 | S. cerevisiae deletion strains, locus YOR184W, strain ser1, active compounds read low 0.989 | S. cerevisiae deletion strains, locus YOR231W, strain MKK1, active compounds read low 0.95 | S. cerevisiae deletion strains, locus YOR265W, strain rbl2, active compounds read low 0.996 | S. cerevisiae deletion strains, locus YOR270C, strain vph1, active compounds read low 0.972 | S. cerevisiae deletion strains, locus YOR290C, strain snf2, active compounds read low 0.986 | S. cerevisiae deletion strains, locus YOR316C, strain cot1, active compounds read low 0.992 | S. cerevisiae deletion strains, locus YPL051W, strain arl3, active compounds read low 0.966 | S. cerevisiae deletion strains, locus YPL078C, strain atp4, active compounds read low 0.991 | S. cerevisiae deletion strains, locus YPL106C, strain sse1, active compounds read low 0.956 | S. cerevisiae deletion strains, locus YPL240C, strain hsp82, active compounds read low 1.01 | S. cerevisiae deletion strains, locus YPL241C, strain CIN2, active compounds read low 1.01 | S. cerevisiae deletion strains, locus YPL256C, strain CLN2, active compounds read low 0.982 | S. cerevisiae deletion strains, locus YPR119W, strain clb2, active compounds read low 0.987 | S. cerevisiae deletion strains, locus YPR141C, strain kar3, active compounds read low 0.993 | S. cerevisiae deletion strains, locus YPR163C, strain tif3, active compounds read low 0.992 | S. cerevisiae deletion strains, locus YPR167C, strain met16, active compounds read low 0.987 | S. cerevisiae deletion strains, strain wtn01, active compounds read low 0.97 | S. cerevisiae strains, strain wild type, active compounds read low 1.03
